Compounds with a hit are over-represented: about 21% of the library has one in this group of screens.
MRP reversal: compounds reversing MRP-mediated drug resistance; actives 0.04% (n = 85,000); differential viability (reversal), % at 10 µM; H69AR cells + 2 uM doxorubicin, CellTiter-Glo, 72 h;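 active = viability drop by adding the cancer drug above about 55%, with treated viability meeting a 40% cutoff, limit read from the data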;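 note: larger differential means the compound sensitizes cells more to doxorubicin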
CYP2C19 activ: activators of human cytochrome P450 2C19 | P33261 | recombinant CYP2C19, luciferin-H EGE luminescence; hits give high values; 0 = fully inhibited enzyme, 1 = untreated enzyme | activation factor at 5 µM | 96,000 tested, under 10 active | AID 1025;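 active = activation factor of at least 2 at 5 µM in the primary screen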
CYP2C19 inhib: inhibitors of human CYP2C19; P33261; CYP2C19 Supersomes, luciferin-H EGE luminescence, 30 min; inhibition, % at 5 µM; actives 21% (n = 96,000); AID 778;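 active = CYP2C19 inhibition above a set limit at 5 µM in the primary screen, cut at about 50% in these data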
CYP2C9 act: CYP2C9 (human) activation; P11712; recombinant CYP2C9, luciferin-H conversion, luminescence; hits give high values; factor 1 = untreated enzyme, 0 = blocked; activation factor at 5 µM; actives 1.4% (n = 96,000); AID 1024;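 active = activation factor of 2 or more for CYP2C9 at a 5 µM dose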
Target sequence (P11712 whole entry, looked up): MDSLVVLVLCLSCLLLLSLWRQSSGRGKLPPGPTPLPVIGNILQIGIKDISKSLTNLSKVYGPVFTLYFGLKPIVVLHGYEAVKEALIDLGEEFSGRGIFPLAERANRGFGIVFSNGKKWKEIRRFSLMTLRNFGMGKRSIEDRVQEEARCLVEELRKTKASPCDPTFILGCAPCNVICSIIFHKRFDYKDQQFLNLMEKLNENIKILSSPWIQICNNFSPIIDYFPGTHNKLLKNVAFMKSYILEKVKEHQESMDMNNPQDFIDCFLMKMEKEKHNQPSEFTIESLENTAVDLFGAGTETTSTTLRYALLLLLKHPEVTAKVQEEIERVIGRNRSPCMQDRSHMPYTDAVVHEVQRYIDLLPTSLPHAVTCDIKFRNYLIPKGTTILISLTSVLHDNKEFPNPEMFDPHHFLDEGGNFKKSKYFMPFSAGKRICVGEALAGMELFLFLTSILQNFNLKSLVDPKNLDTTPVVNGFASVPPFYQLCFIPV
CYP2C9 inhib: human CYP2C9 inhibition | CYP2C9 Supersomes, luciferin-H conversion, luminescence | AID 777 | actives 20% (n = 96,000) | inhibition, % at 5 µM;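 active = blocking of liver enzyme CYP2C9 beyond about 50% at 5 µM, limit read from the data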
MRP1 act: MRP-1 activation | H69AR cells + doxorubicin, viability rescue, CellTiter-Glo | viability increase, % at 10 µM | actives 0.61% (n = 140,000) | AID 799;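 active = viability gain under doxorubicin at or above a set limit, the compound median plus 3 SD, cut at about 4.7% in these data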;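 note: MRP-1 overexpressing cells given doxorubicin 25 µM after compound pretreatment; 18-22 h compound pretreatment then 72 h with doxorubicin before readout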
Large screens that a line does not name were inactive.

Cc1ccc(C(=O)NCCc2nnc3ccc(SCC(=O)Nc4c(C)cc(C)cc4C)nn23)cc1	none (no result: MRP reversal, CYP2C19 activ, CYP2C19 inhib, CYP2C9 act, CYP2C9 inhib)
COc1cc(-c2[nH]nc3c2C(c2ccco2)C(C#N)=C(N)O3)cc(OC)c1OC (stereo unspecified)	none (no result: MRP reversal, CYP2C19 activ, CYP2C19 inhib, CYP2C9 act, CYP2C9 inhib)
Cc1ccc(-c2nc3cc(C)ccc3o2)cc1	CYP2C19 inhib 59
CN(CC(=O)Nc1nc2ccccc2s1)S(=O)(=O)c1ccccc1	CYP2C19 inhib 52.0 (no result: MRP reversal)
CCC(=O)N1COC[C@@H]1Cc1ccccc1	none (no result: MRP reversal, CYP2C19 activ, CYP2C19 inhib, CYP2C9 act, CYP2C9 inhib)
Cn1c(SCC(=O)NCc2ccco2)nnc1-c1c[nH]c2ccccc12	CYP2C19 inhib 51.9
COc1ccc(-c2nc(Cn3c(SCc4ccccc4F)nc4ccncc43)c(C)o2)cc1	CYP2C19 inhib 97, CYP2C9 inhib 73
COc1cccc(OCCNC(=O)c2cccc(OC)c2)c1	CYP2C19 inhib 97
Oc1cccc(C=NCc2ccccc2)c1O	none (no result: MRP reversal)
CCNC(=O)CC1SC(=Nc2ccc(C)cc2)N(CC)C1=O (stereo unspecified)	CYP2C19 inhib 53
COc1ccc(OC)c(N(CC(=O)Nc2ccccc2)S(C)(=O)=O)c1	CYP2C19 inhib 74.3 (no result: MRP reversal)
COCCN(C(=O)c1cccc(OC)c1)c1nnc(-c2ccncc2)s1	CYP2C19 inhib 99.9, CYP2C9 inhib 79.5
c1csc(CN2CCOCC2)c1	CYP2C19 inhib 94, CYP2C9 inhib 100
CC(C)[C@H](NC(=O)c1ccc(Cl)c([N+](=O)[O-])c1)C(=O)NCc1ccc(Cl)cc1Cl	none (no result: MRP reversal, CYP2C19 activ, CYP2C19 inhib, CYP2C9 act, CYP2C9 inhib)
Cc1cccc(OCCNC(=O)c2ccc(Oc3ccc(C(F)(F)F)cc3[N+](=O)[O-])cc2)c1	MRP1 act 8.2 (no result: MRP reversal)
CN1CCN(C(=O)CSc2ccc(C(F)(F)F)cc2[N+](=O)[O-])CC1	none (no result: MRP reversal, CYP2C19 activ, CYP2C19 inhib, CYP2C9 act, CYP2C9 inhib)
O=C(Nc1nc(-c2ccc(S(=O)(=O)N3CCCC3)cc2)cs1)c1cccs1	CYP2C9 inhib 62
CC1=NN(C(=O)Cn2nc([N+](=O)[O-])cc2C)C(O)(C(F)(F)F)C1 (stereo unspecified)	none (no result: MRP reversal, CYP2C19 activ, CYP2C19 inhib, CYP2C9 act, CYP2C9 inhib)
N#Cc1nc(-c2cccs2)oc1NCCCN1CCOCC1	none
COc1ccccc1NC(=O)CSc1nnc(-c2ccccc2)o1	CYP2C19 inhib 59
CCCc1nc2sc3c(SCC(=O)NCc4ccco4)ncnc3c2c2c1CCC2	none
O=C1CCCc2c1[nH]c1ccccc21	CYP2C9 act 2.2
COC(=O)c1cccnc1N1CCN(c2ccccc2F)CC1	CYP2C19 inhib 82 (no result: MRP reversal)
CC(=O)N1CCN(c2nnnn2-c2ccccc2)CC1	none
Cc1cc2ncc(-c3ccc(Cl)cc3)c(N)n2n1	CYP2C9 inhib 77
Cc1ccc(N(C)S(=O)(=O)c2cccc(C(=O)NC3=NCCS3)c2)cc1	CYP2C9 inhib 69 (no result: MRP reversal)
COC(CNC(=O)c1cccc2c1C(=O)N(Cc1cccnc1)C2)OC	CYP2C19 inhib 50.1
Cc1nc(SCC(=O)N2c3ccccc3Sc3ccccc32)n[nH]1	CYP2C19 inhib 60
CSc1nc(-c2ccccc2)nc(N)c1C(C)=O	CYP2C9 inhib 63
COc1ccc2nc(NC(=O)C3CCCN(S(=O)(=O)c4c(C)noc4C)C3)sc2c1 (stereo unspecified)	none
Cc1ccc2[nH]c(=O)c(CN(CCCO)S(=O)(=O)c3cccc4nsnc34)cc2c1	CYP2C9 inhib 88
CCC(=O)Nc1ccc(Nc2ccccc2)cc1	none
Cc1cc(C(=O)N2CCCc3ccccc32)no1	none
CC(C)C1N=C2c3ccccc3N=C(SCC#N)N2C1=O (stereo unspecified)	none
COc1ccc(S(=O)(=O)N2CCC[C@H]2C(=O)NC2=NCCS2)cc1	none
CC(NC(=O)C1CCCCC1)C(=O)NC1=NCCS1 (stereo unspecified)	none
COc1ccccc1NC(=O)N1CCCC1C(=O)NC12CC3CC(CC(C3)C1)C2 (stereo unspecified)	none
CC1CN(C(=O)c2c(Br)cnn2C)CC(C)O1 (stereo unspecified)	none (no result: MRP reversal, CYP2C19 activ, CYP2C19 inhib, CYP2C9 act, CYP2C9 inhib)
CC(C)(C)SCCNC(=O)c1ccc(Cl)c([N+](=O)[O-])c1	none (no result: MRP reversal, CYP2C19 activ, CYP2C19 inhib, CYP2C9 act, CYP2C9 inhib)
O=C1c2ccccc2C(=O)N1c1ccc(-c2nc3ccccc3o2)cc1	none
Cn1c(SCC(=O)Nc2nc3c(s2)CCCC3)nnc1-c1ccccc1	none
Clc1cccc(Cl)c1CSc1nnc(/C=C/c2ccccc2)o1	none (no result: MRP reversal)
CCOC(=O)CSc1nnc(CNC(=O)c2ccco2)n1C	none
Cc1ccc(-c2cc(C(=O)Nc3ccc4c(c3)OCCO4)c3ccccc3n2)cc1	CYP2C9 inhib 76.2 (no result: MRP reversal)
O=C(Nc1ccccc1C(=O)OCc1nnc(-c2ccccc2)o1)c1ccco1	CYP2C19 inhib 75.7, CYP2C9 inhib 95.3
COC(=O)C1=C(C)N(C)C(=O)NC1c1ccccc1 (stereo unspecified)	none (no result: MRP reversal)
Cc1cccc(NC(=S)N/C(=N/S(=O)(=O)c2ccccc2)c2ccccc2)c1	none (no result: MRP reversal)
Cc1ccccc1Cn1c(-c2cncs2)nc2ccccc21	CYP2C19 inhib 76
COc1cccc(CNCC(O)(c2ccc(Cl)cc2)c2ccc(Cl)cc2)c1	none (no result: MRP reversal)
CCOC(=O)C(=O)Nc1cc(Cl)ccc1C	none (no result: MRP reversal, CYP2C19 activ, CYP2C19 inhib, CYP2C9 act, CYP2C9 inhib)
O=C(CN1C(=O)NC2(CCCc3ccccc32)C1=O)NCc1ccco1 (stereo unspecified)	CYP2C9 inhib 78
O=C(Nc1cccc(O)c1)c1noc2c1CCCCC2	CYP2C19 inhib 70
N#Cc1ccccc1CSc1nc(N2CCCCC2)nc(N2CCCCC2)n1	none (no result: MRP reversal)
O=C1Nc2ccc(S(=O)(=O)N3CCCCCC3)c3cccc1c23	CYP2C19 inhib 79.1
CCOc1ccc(C2SCC(=O)N2c2c(C)n(C)n(-c3ccccc3)c2=O)cc1 (stereo unspecified)	CYP2C19 inhib 67, CYP2C9 inhib 71
COc1ccccc1NC(=O)Cc1csc(N)n1	none
CC(CN1CCOCC1)OC(=O)C(C)(c1ccccc1)c1ccccc1 (stereo unspecified)	none (no result: CYP2C19 activ, CYP2C19 inhib, CYP2C9 act, CYP2C9 inhib)
O=C(CN1CCC(n2nnc3cc(F)ccc32)CC1)N1CCc2ccccc2C1	CYP2C19 inhib 52
S=C(NCCSCc1ccccc1Cl)Nc1ccccc1	CYP2C19 inhib 96 (no result: MRP reversal)
O=C(Nc1nc(-c2ccccn2)cs1)C1CC(=O)N(c2ccc3c(c2)OCCO3)C1 (stereo unspecified)	none (no result: MRP reversal, CYP2C19 activ, CYP2C19 inhib, CYP2C9 act, CYP2C9 inhib)
Cc1ccc(C(C)C)c(OCC(=O)NNC(=O)C(C(C)C)N2C(=O)c3ccccc3C2=O)c1 (stereo unspecified)	none (no result: MRP reversal, CYP2C19 activ, CYP2C19 inhib, CYP2C9 act, CYP2C9 inhib)
O=C(NCc1cc(C(F)(F)F)cc(C(F)(F)F)c1)C1CC(c2ccccc2[N+](=O)[O-])=NO1 (stereo unspecified)	none (no result: MRP reversal)
CC1Cc2ccccc2N1S(=O)(=O)c1cccs1 (stereo unspecified)	CYP2C19 inhib 81
O=C(Nc1ccc(S(=O)(=O)NC2CCCC2)cc1)c1cnccn1	CYP2C9 inhib 95
CCOC(=O)C(C#N)C(Cc1ccccc1)c1ccco1 (stereo unspecified)	CYP2C19 inhib 92, CYP2C9 inhib 70
